Screens (PubChem BioAssay)
FAS TE block: blocks the thioesterase domain of human fatty acid synthase; inhibition, % at 15 µM; P49327; AID 602261; hit rate 0.67% among 360,000; recombinant FAS-TE, OMFH fluorogenic substrate, fluorescence endpoint;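 active means compounds whose normalised, plate-corrected inhibition of enzyme fluorescence in the single-dose primary screen is 50% or more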
Neddylation inh: inhibitors of human cullin neddylation; calls only at 25 µM; TR-FRET cullin neddylation, biochemical; P61081+Q13564; hit rate 0.58% among 360,000; in the data active means inhibition above about 36%
proKLK7 act: activators of human kallikrein-7 zymogen; P49862; purified proKLK7, EDANS-DABCYL substrate fluorescence; 100% is mature enzyme control, 0% vehicle; activation, % at 7 µM; hit rate 0.9% among 370,000;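 active means activation above the mean of all tested compounds plus 3 SD, computed per campaign excluding outliers beyond control limits, cut at about 13% in these data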
PfGluPho inh: PfG6PD (Plasmodium falciparum) enzyme inhibition; PfGluPho enzyme, NADPH resazurin-diaphorase fluorescence; inhibition, % at 20 µM; hit rate 0.78% among 350,000; AID 504690;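 active means inhibition reaching at least a set limit at 20 µM in the primary screen, cut at about 59% in these data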
Numbers stand for hits; - = inactive; . = not tested or not shown; + = active, no number. Only some compounds are listed: those with a hit (about 2.7% of all), similar ones and a draw of the others.

SMILES	FAS TE block	Neddylation inh	proKLK7 act	PfGluPho inh
O=S1(=O)c2ccc(Br)cc2OC[C@@H](Cc2ccccc2)N1Cc1cn(Cc2ccc(C(F)(F)F)cc2)nn1	.	.	-	.
CC(C)CN1C(=O)[C@@]2(CC(=O)N(C)C2c2ccccc2)c2cc(-n3cc(CCc4ccccc4)nn3)ccc21 (stereo not given in full)	.	.	-	.
CCn1c2ccccc2c2nc3ccccc3nc21	-	+	.	-
CN(C(=O)COC(=O)c1ccc([N+](=O)[O-])cc1)c1ccccc1	-	-	-	-
Cc1cc(N2CCN(C(c3ccccc3)c3ccccc3)CC2)n2ncnc2n1	54	-	-	-
CC(C)(C)N1C(=O)[C@H]2[C@@H](c3ccc(Br)cc3)N3C(=O)N(c4cccc(Br)c4)C(=O)[C@@]3(Cc3ccccc3)[C@H]2C1=O	85.7	-	.	-
Cc1[nH]c2ccccc2c1/C=N/Nc1nc2ccccc2[nH]1	-	+	-	-
Cc1ccc(-n2c(C)cc(=O)cc2C)c(C)c1	-	-	-	-
Cc1cccnc1C(NC(=O)C1CCN(Cc2ccc(Oc3ccccc3)cc2)CC1)c1ccccc1 (stereo not given)	-	-	.	.
CC[C@@]12C(=O)N(c3cccc(Cl)c3)C(=O)N1[C@H](c1ccc(Br)cc1)[C@@H]1C(=O)N(C(C)(C)C)C(=O)[C@@H]12	56.2	-	-	-
O=C(CCl)Nc1ccccc1Sc1ccc(Cl)cc1	-	-	-	87
S=c1[nH]nc(-c2cc(-c3ccccc3)n[nH]2)n1/N=C/c1ccc(Br)s1	-	+	-	-
C#CCOCCOCCOCCNc1nc(N2CCN(C(=O)CCCCCCCCCCNC(=O)[C@H]([C@@H](C)CC)n3cc(CCCCCN)nn3)CC2)nc(N2CCN(C(=O)CCCCCCCCCCNC(=O)[C@H](CO)n3cc(CCCCCN)nn3)CC2)n1	-	-	.	61
CSCCCNC(=O)c1oc(=O)c2ccccc2c1-c1ccc(C)cc1	.	.	-	.
CCn1c(SCC(=O)Nc2ccc(NC(=O)c3ccco3)cc2)nnc1-c1cccs1	-	-	99.8	-
COC(=O)C1=C(C)NC(C)=C(C(=O)OC)C1c1cn(-c2ccccc2)nc1-c1ccco1	-	.	55	-
O=C1[C@H]2[C@@H](c3ccc(Cl)cc3)N3C(=O)N(c4cccc(Cl)c4)C(=O)[C@@]3(Cc3ccc(Cl)cc3)[C@H]2C(=O)N1C1CCCCC1	94	-	-	-
Cc1cc(N)ccc1N1CCCC1	-	-	.	88
O=c1c2ccccc2[nH]c2ccc(O)cc12	-	+	-	-
Cc1ccc2[nH]c3ccccc3c(=O)c2c1	-	.	19.1	-
O=C(c1ccc(C(F)(F)F)cc1)N1CCN(c2ccc(N3CCOCC3)nn2)CC1	-	+	-	-
CC1=C(C)/C(=N\OS(=O)(=O)c2ccc(C)cc2)C=CC1=O	-	-	-	107.6
COC(=O)[C@H]1C[C@@]2(n3ccc4ccccc43)c3ccccc3N(S(=O)(=O)c3ccccc3)[C@H]2N1C(=O)CNC1CCCCC1	.	.	-	.
c1ccc(-c2nc3ccccn3c2NC2CCCC2)nc1	-	+	-	-
COc1cc(/C=C/c2ccc3cccc([N+](=O)[O-])c3n2)ccc1OCC#N	53	-	-	-
SMILES	FAS TE block	Neddylation inh	proKLK7 act	PfGluPho inh
C#CCOCCOCCOCCNc1nc(N2CCN(C(=O)CCCCCCCCCCNC(=O)[C@H](CCCCN)n3cc(C)nn3)CC2)nc(N2CCN(C(=O)CCCCCCCCCCNC(=O)[C@H](CCCCN)n3cc(CCCC(=O)O)nn3)CC2)n1	-	-	.	59
COc1cc(C(=O)Nc2scc(-c3ccc(Br)cc3)c2C(=O)O)cc(OC)c1OC	-	-	-	59
CC(NC(C)c1ccccc1Cl)C(=O)Nc1cccc(S(=O)(=O)N2CCCCC2)c1 (stereo not given)	-	-	-	-
O=C1Nc2cc(C(=O)NCCN3CCCCCC3)ccc2S/C1=C\c1ccccc1	-	-	-	89
CCCC(=O)N1CCN(c2ccc(NC(=O)c3cc4ccccc4o3)cc2Cl)CC1	-	-	-	98.0
CC(=Nc1ccccc1)C1=C(O)C(Cc2cccc(F)c2)NC1=O (stereo not given)	-	-	-	-
CCOc1ccc(CCNC(=O)c2cc(-c3ccccc3)c(N3CCOCC3)s2)cc1OC	.	.	-	.
COc1cccc(C(=O)NC2CCN(CC(=O)Nc3ccccc3Cl)CC2)c1	-	-	-	-
Nc1cccc(-c2nc3ccccc3[nH]2)c1	-	.	-	-
CCN1/C(=C/c2ccc3cc(C)ccc3[n+]2CC)Sc2ccc3sccc3c21	-	-	.	61.1
COc1ccc(/C=C/C(=O)OCC(=O)NCc2ccco2)c(OC)c1	-	-	-	-
CCCCCCCCN1C(=O)[C@H](CC(=O)NCCCN2CCCC2=O)C[C@@]2(C(=O)OC)CCCCC=C12	-	-	-	.
COc1ccc(CNC(=S)OC2CCC23CCC(c2ccccc2)CC3)cc1 (stereo not given)	.	.	-	.
CC(C)C[C@@]12C(=O)N(c3cccc(Cl)c3)C(=O)N1[C@H](c1ccc(F)cc1)[C@@H]1C(=O)N(C3CCCCC3)C(=O)[C@@H]12	84	-	-	-
Cc1cccc(N2CCN(C(=O)Cn3sc4nc(C)cc(C)c4c3=O)CC2C)c1 (stereo not given)	-	-	.	105
Cc1ccc(-n2nc3ccc(N)cc3n2)cc1	-	.	35.2	-
CC(=O)Nc1ccc(/C=N\NC(=O)c2cccc(S(=O)(=O)N(C)C)c2)cc1	.	.	-	.
Cc1cc(C)cc(NC(=O)N2CCC(c3nc4ccc(Cl)cc4[nH]3)CC2)c1	.	.	-	.
CCOC(=O)Oc1ccc2c(=O)c(Oc3cc(C)cc(C)c3)coc2c1	-	.	35.9	-
COc1ccc(N2CSC3=C(C#N)C(c4cc(OC)ccc4OC)CC(=O)N3C2)c(OC)c1 (stereo not given)	-	-	.	113
O=C(OC12CCCN(C1)/C(=C/c1ccncc1)C2)c1cccc(F)c1 (stereo not given)	.	.	-	.
Cc1ccc(C(=O)NNC(=S)NC(=O)c2ccccc2)cc1	-	+	-	-
Cc1c(Cl)ccc2c(C(O)CBr)cc(-c3ccccc3)nc12 (stereo not given)	-	-	-	-
Cc1ccc(-c2nn(-c3ccccc3)cc2/C=C(\C#N)c2cccc(C#N)c2)o1	-	+	.	-
COCC#Cc1ccc(CC[C@H]2O[C@H]3CC[C@H](CO)O[C@H]3C[C@H]2n2cc(C(C)(C)O)nn2)cc1	.	.	-	.
